Consider five compounds from PubChem BioAssay.

Calls of active or inactive are those of the source. Unless noted, no rule for the calls is given here.

The nature of experiment [1]: compounds binding Alexa647 anti-His antibody – biochemical, small-molecule microarray, 635 nm fluorescence, artefact control for SMM control protein annotation, primary screen (AID 1128).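 Also: score merges feature fluorescence with signal-to-noise for each printed compound spot.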 The note with it: higher = more signal.
The subject of experiment [2] is Human papillomavirus type 1a E7 protein (residues 1-88). Put plainly: HPV1a E7 small-molecule binders, primary screen, biochemical, small-molecule microarray, residues 1-88, 635 nm (AID 1129). Particulars: small-molecule microarray binding, fluorescence 635 nm; higher = more signal.
Experiment [3] has as its target Focal adhesion kinase 1 (Homo sapiens) (UniProt Q05397). Description: PTK2 protein binding on printed compound slides – biochemical, small-molecule microarray, 635/667 nm fluorescence, BSA, DTT, primary screen (AID 1130).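 Also: composite of spot emission at 667 nm and signal to noise over triplicate slides.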 Particulars: 635 nm fluorescence, higher = more signal.
Experiment [4] deals with Fibrinogen (Alexa647-labelled). Description: Alexa647-fibrinogen binding to printed small molecules – biochemical, small-molecule microarray, 635/667 nm fluorescence, artefact control for SMM control-protein annotation, profiling panel (AID 1131).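 Also: z-score merges 667 nm fluorescence with per-spot signal-to-noise over triplicate slides.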 The note with it: fibrinogen-A647 binding fluorescence, higher = more signal.
Experiment [5] deals with Follistatin (Homo sapiens) (UniProt P19883). Put plainly: FST protein binding to printed compounds – biochemical, small-molecule microarray, 635/667 nm fluorescence, primary screen (AID 1132). The note with it: 635 nm fluorescence, higher = more signal.
Experiment [6] concerns the target Fibroblast growth factor 2 (Homo sapiens) (UniProt P09038). Put plainly: basic fibroblast growth factor binding to printed compounds – biochemical, small-molecule microarray, 635/667 nm fluorescence, primary screen (AID 1133). The note with it: FGF2, fluorescence 635/667, higher = more signal.
Experiment [7] is described as follows: JC-1 mitochondrial potential readout, lung cancer cells – cell-based, A549, JC-1 fluorescence, basal, 24 h, 100 nL, profiling panel (AID 1138).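 Also: A549 lung adenocarcinoma cells under basal conditions with no added stimulus; test concentration not given here.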 Particulars: higher = more signal.
A further experiment relates to Lefty1. Put plainly: Lefty1 protein binding to printed compounds – biochemical, small-molecule microarray, 635/667 nm fluorescence, primary screen (AID 1139). Particulars: fluorescence 635/667, higher = more signal.
For experiment [8], the system named is wheat germ agglutinin (Triticum aestivum), Alexa647-labelled. Put plainly: Alexa647-WGA lectin binding to printed small molecules – biochemical, small-molecule microarray, 635/667 nm fluorescence, artefact control for SMM control-protein annotation, profiling panel (AID 1140).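 Also: score merges 667 nm feature emission with signal to noise over triplicate slides.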 Particulars: WGA-A647 binding, 635 nm fluorescence, higher = more signal.
For experiment [9], the target named is Luciferin 4-monooxygenase (Photinus pyralis) (UniProt P08659). Put plainly: inhibition of purified Photinus pyralis luciferase – biochemical, luminescence, purified enzyme, 2006 set, primary screen (AID 1141).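 Also: cell-free assay with purified firefly luciferase at 100 ng per well in PBS; test concentration not given here.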 Particulars: purified firefly luciferase, SteadyGlo luminescence, 30 min; higher = more signal, called active from +8 up or from −8 down.
The test system of experiment [10] is Wnt5a (protein binding on small-molecule microarray). Put plainly: small molecules binding Wnt5a protein – biophysical, small-molecule microarray, 635/667 nm fluorescence, primary screen (AID 1142).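 Also: fluorescence read at 667 nm with signal to noise per printed feature.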 The note with it: 635 nm fluorescence, higher = more signal.
Experiment [11] can be described thus: ATP-based viability of Huh7 replicon cells – cell-based, CellTiter-Glo luminescence, basal, 48 h, cytotoxicity control for HCV replication inhibitor project, primary screen (AID 1143).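 Also: Huh7 hepatoma cells carrying a hepatitis C replication reporter with no stimulus; test concentration not given here.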 Particulars: higher = more signal, called active from +8 up or from −8 down.
Experiment [12] is described as follows: Pseudomonas biofilm growth suppression – PAO1 strain, BacTiter-Glo luminescence, LB-PBS, primary screen (AID 1144). The note with it: P. aeruginosa PAO1 biofilm, 12 h, higher = more signal.
Experiment [13] is described as follows: basal CRE-LacZ reporter activity in PC12 – cell-based, unstimulated, primary screen (AID 1145). Particulars: no forskolin, luminescence, 4.5 h, higher = more signal, called active from +8 up or from −8 down.
Experiment [14] in a line: forskolin-driven CRE-LacZ activity in PC12 – cell-based, CRE-LacZ reporter, forskolin-stimulated, primary screen (AID 1146).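 Also: PC12 cells with 6xCRE LacZ reporter stimulated by forskolin 10 µM; beta-galactosidase reporter signal reflecting CREB driven transcription.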 Particulars: luminescence, 4.5 h, higher = more signal, called active from +8 up or from −8 down.
For experiment [15], the target named is Streptavidin (Streptomyces avidinii) (UniProt P22629). Description: compounds binding control protein streptavidin – biophysical, small-molecule microarray, 635/667 nm fluorescence, artefact control for SMM compound annotation, primary screen (AID 1147).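 Also: signal reflects streptavidin binding to arrayed compounds as a control protein.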 Particulars: higher = more signal.
Experiment [16] can be described thus: probe aInhba binding on compound microarray – biochemical, small-molecule microarray, 635/667 nm fluorescence, primary screen (AID 1148).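 Also: score merges 667nm spot fluorescence with signal-to-noise for antibody binding to printed compounds.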 The note with it: higher = more signal.
In experiment [17] the target is Torsin-1A (Homo sapiens) (UniProt O14656). Description: TOR1A wild-type binding on microarray – cell lysate, small-molecule microarray, lysate, 635/667 nm, primary screen (AID 1149). The note with it: COS7 hTOR1A-WT lysate, 635 nm fluorescence, higher = more signal.
For experiment [18] the target is unchanged. Put plainly: torsin A mutant lysate binding on microarrays – cell lysate, small-molecule microarray, COS7 lysate, 635/667 nm fluorescence, primary screen (AID 1150).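 Also: score pools 667 nm emission and signal to noise measuring lysate protein binding.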 Particulars: COS7 hTOR1A mutant lysate, 635 nm fluorescence, higher = more signal.
Experiment [19] concerns Sonic hedgehog protein (Shh). Description: Sonic hedgehog microarray binding compounds – biochemical, small-molecule microarray, 635/667 nm fluorescence, primary screen (AID 1151).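 Also: Shh protein binding to compounds spotted on small-molecule microarray slides; score combines spot fluorescence intensity with signal-to-noise across triplicate slides.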 The note with it: 635 nm fluorescence, higher = more signal.

Sequence of Streptavidin (Streptomyces avidinii) (P22629 whole entry, looked up): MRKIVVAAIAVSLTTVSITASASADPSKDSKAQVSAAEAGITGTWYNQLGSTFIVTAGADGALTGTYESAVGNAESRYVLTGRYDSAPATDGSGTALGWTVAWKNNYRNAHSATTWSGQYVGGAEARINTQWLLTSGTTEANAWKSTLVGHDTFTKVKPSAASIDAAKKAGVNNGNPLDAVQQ
Sequence of Follistatin (Homo sapiens) (P19883 whole entry, looked up): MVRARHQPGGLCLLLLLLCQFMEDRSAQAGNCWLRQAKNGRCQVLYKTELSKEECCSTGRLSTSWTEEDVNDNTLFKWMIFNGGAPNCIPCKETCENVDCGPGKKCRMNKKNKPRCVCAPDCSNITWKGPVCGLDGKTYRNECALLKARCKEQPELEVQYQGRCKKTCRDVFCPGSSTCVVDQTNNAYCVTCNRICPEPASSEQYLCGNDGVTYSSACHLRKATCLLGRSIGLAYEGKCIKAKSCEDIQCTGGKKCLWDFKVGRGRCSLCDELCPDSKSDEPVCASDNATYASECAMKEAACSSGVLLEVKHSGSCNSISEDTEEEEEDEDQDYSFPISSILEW
Sequence of Luciferin 4-monooxygenase (Photinus pyralis) (P08659 whole entry, looked up): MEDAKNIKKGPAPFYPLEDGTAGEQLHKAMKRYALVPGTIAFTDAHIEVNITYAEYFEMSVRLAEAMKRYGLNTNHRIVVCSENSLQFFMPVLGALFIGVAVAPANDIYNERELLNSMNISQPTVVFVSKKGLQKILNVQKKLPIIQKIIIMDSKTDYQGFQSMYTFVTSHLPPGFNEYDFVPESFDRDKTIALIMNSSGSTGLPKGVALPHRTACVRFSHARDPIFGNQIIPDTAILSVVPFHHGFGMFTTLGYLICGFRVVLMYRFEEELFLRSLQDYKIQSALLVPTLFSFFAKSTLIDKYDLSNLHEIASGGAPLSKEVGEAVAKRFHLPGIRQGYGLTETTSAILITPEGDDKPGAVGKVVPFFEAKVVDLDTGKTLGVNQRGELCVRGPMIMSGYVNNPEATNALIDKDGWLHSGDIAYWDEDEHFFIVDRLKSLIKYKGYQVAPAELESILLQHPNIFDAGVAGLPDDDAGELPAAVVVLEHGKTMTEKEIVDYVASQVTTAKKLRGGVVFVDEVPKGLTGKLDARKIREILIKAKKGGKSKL
Sequence of Fibroblast growth factor 2 (Homo sapiens) (P09038 whole entry, looked up): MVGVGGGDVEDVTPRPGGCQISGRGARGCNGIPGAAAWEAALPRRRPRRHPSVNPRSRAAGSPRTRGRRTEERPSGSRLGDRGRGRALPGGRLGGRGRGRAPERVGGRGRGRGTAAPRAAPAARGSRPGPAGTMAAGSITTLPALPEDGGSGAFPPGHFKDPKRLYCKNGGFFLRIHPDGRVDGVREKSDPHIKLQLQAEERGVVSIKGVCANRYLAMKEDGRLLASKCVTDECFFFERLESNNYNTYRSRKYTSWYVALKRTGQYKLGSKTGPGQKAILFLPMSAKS
Sequence of Torsin-1A (Homo sapiens) (O14656 whole entry, looked up): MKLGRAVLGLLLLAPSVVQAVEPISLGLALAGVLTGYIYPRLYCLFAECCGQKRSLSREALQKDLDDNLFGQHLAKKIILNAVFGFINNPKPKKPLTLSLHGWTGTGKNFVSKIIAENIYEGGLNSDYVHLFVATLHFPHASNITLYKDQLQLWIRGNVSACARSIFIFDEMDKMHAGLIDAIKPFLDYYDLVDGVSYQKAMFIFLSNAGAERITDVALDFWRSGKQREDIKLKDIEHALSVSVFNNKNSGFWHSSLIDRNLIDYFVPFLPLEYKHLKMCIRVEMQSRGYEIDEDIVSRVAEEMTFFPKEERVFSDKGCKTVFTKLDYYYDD
Sequence of Focal adhesion kinase 1 (Homo sapiens) (Q05397 whole entry, looked up): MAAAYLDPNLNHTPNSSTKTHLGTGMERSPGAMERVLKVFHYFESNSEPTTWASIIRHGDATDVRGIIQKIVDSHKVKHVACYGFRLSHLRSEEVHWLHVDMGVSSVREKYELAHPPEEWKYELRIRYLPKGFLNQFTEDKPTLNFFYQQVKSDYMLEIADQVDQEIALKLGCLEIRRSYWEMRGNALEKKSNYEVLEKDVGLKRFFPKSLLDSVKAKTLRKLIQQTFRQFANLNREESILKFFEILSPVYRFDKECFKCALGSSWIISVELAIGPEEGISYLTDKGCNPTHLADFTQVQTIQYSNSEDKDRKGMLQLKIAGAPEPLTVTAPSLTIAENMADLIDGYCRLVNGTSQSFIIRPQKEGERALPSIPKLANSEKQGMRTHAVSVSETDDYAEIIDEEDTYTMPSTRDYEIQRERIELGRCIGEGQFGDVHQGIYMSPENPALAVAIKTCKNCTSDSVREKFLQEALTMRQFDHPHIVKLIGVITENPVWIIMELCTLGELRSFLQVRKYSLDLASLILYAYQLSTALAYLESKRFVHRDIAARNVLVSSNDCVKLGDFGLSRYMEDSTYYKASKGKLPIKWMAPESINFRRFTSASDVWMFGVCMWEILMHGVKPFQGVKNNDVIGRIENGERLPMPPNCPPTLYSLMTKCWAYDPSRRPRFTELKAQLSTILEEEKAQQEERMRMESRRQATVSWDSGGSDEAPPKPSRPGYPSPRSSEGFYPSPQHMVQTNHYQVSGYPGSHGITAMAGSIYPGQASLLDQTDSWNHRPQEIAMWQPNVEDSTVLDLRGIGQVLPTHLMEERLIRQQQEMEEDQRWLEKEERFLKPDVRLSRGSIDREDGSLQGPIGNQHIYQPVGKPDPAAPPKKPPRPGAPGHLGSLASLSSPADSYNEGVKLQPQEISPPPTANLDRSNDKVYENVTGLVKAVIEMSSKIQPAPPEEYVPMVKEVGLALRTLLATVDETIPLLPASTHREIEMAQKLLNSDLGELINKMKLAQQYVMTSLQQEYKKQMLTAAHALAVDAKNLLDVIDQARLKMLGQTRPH

With `CCCCC#C[C@@H]1C=C[C@H](Oc2cc(OC)c(OC)c(OC)c2)[C@@H](COC(=O)OCC)O1`, the composite z-score in [1] is 0.054; in experiment [2], -0.637; in experiment [3], -0.253; in experiment [4], 0.388; in [5], 0.135; in [6], 0.265. The composite z-score was 0.386 with Lefty1; -0.0925 in [8]; -0.282 in experiment [10]; -0.523 in [15]; -0.173 in experiment [16]; -0.0251 in the experiment with Torsin-1A (Homo sapiens) [17]. Moreover, the composite z-score with Torsin-1A (Homo sapiens) [18] is -0.361; in experiment [19], 0.375. Besides, the z-score in experiment [7] was 2.36; in [9], -1.12 (inactive); in [11], -0.721 (inactive); in experiment [12] it was -0.264 (inactive); in experiment [13], 2 (inactive); in experiment [14], -0.684 (inactive).

As for `C[C@@H]1CC[C@H]2C(=O)O[C@@H](Cc3ccccc3)CN2[C@H]1c1ccc(Br)cc1`, the composite z-score in [1] was 2.07; in experiment [2] it was 0.688; in [3], 0.217; in [4], 0.376; in experiment [5], 0.397; in experiment [6], 0.297. Besides, the composite z-score in the experiment on Lefty1 is 0.495; in experiment [8], 0.526; in [10] it was -0.0729; in experiment [15] it was -0.0253; in [16], -0.133; with Torsin-1A (Homo sapiens) [17], 0.433. Further, the values for the composite z-score (with Torsin-1A (Homo sapiens) [18]; in [19]) were 0.533 and 0.656, respectively. The z-score in experiment [7] is 0.362; in [9], 0.178 (inactive); in experiment [11] it was -0.309 (inactive); in [12] it was 0.502 (inactive); in [13] it was 0.583 (inactive); in [14], -0.143 (inactive).

As to `CCN1C(=O)[C@H]2[C@H]3[C@H](O)[C@H](O)CC(=O)[C@H]3CC[C@H]2C1=O`, the composite z-score in experiment [1] was determined as 0.463; in experiment [2], 0.809; in [3], 0.0493; in experiment [4], 0.861; in [5], 0.486; in [6], 0.485. Further, the composite z-score in the experiment with Lefty1 was 0.559; in experiment [8] it was 0.145; in [10], 0.113; in experiment [15], -0.0154; in experiment [16], -0.225; with Torsin-1A (Homo sapiens) [17], 1.06. Besides, the composite z-score in the experiment with Torsin-1A (Homo sapiens) [18] came to 0.386; in experiment [19] it was 0.593. Further, the z-score in experiment [7] was -0.335; in experiment [9] it was -0.371 (inactive); in [11], 0.89 (inactive); in experiment [12] it was -0.212 (inactive); in experiment [13], -0.293 (inactive); in experiment [14], -0.733 (inactive).

For the compound `CCOC(=O)C1=NO[C@]2(C=C(Br)C3(OCCCO3)[C@H]3O[C@H]32)C1`, the composite z-score is -0.765 in experiment [1]; -0.57 in experiment [2]; -0.428 in [3]; 0.185 in experiment [4]; -0.599 in experiment [5]; -0.285 in experiment [6]. The composite z-score in the experiment with Lefty1 is -0.168; in [8], 0.513; in [10] it was 0.0562; in [15], -0.468; in experiment [16], -0.163; in the experiment with Torsin-1A (Homo sapiens) [17], 0.748. Also, the figures for the composite z-score (with Torsin-1A (Homo sapiens) [18]; in experiment [19]) were 1.42 and 0.0095, respectively. The z-score in [7] was -0.242; in [9] it was 0.163 (inactive); in experiment [11] it was 0.974 (inactive); in experiment [12], 0.892 (inactive); in [13] it was -0.254 (inactive); in experiment [14], 1.65 (inactive).

As for `CC(C)=CCCC(C)=CCON=C1C[C@@H](O)[C@@H](O)[C@@H]2[C@@H]3C(=O)N(C(C)(C)C)C(=O)[C@@H]3CC[C@@H]12`, the composite z-score was 0.696 in [1]; 0.494 in [2]; 0.057 in experiment [3]; -0.0293 in experiment [4]; 0.307 in [5]; 0.247 in experiment [6]. The composite z-score in the experiment with Lefty1 is 0.351; in [8], 0.269; in experiment [10] it was -0.0529; in experiment [15], -0.125; in experiment [16], -0.293; with Torsin-1A (Homo sapiens) [17], 0.244. Further, the composite z-score with Torsin-1A (Homo sapiens) [18] is 0.764; in [19] it was 0.711. In addition, the z-score in experiment [7] was -0.872; in experiment [9] it was 0.421 (inactive); in [11], -0.813 (inactive); in experiment [12] it was -0.408 (inactive); in [13] it was 1.6 (inactive); in experiment [14], 0.585 (inactive).
